From PubChem BioAssay AID651551 (Sanford-Burnham Center for Chemical Genomics, 2012)

experiment: GAPDH versus PEG-3 reporter suppression – cell-based, luminescence, counter-screen for PEG-3 promoter inhibitor project, SAR follow-up (AID 651551); conditions: HeLa PEG-Prom / GAPDH luciferase reporter, 6 or 24 h, run 1, 6 h; at 99 µM (top of the series)

| SMILES | inhibition % (higher = more inhibition) [%] |
| --- | --- |
| Cc1nc(NC(=O)c2ccccc2)sc1-c1csc(Nc2cccc(Cl)c2C)n1 | 27 |
| Cc1nc(NC(=O)c2ccccc2)sc1-c1csc(Nc2ccccc2)n1 | 81.9 |
| Cc1cc(NC(=O)c2ccccc2)n(-c2nc3ccccc3[nH]2)n1 | 21.2 |
| Cc1cc(NC(=O)c2ccccc2)n(-c2nc3ccccc3n2C)n1 | 28.6 |
| COc1ccc(Cl)cc1Nc1nc(-c2sc(NC(=O)c3ccccc3)nc2C)cs1 | 44.4 |
| COc1ccc(-n2nc(C(=O)NCC(=O)Nc3cccc(OC)c3)c3ccccc3c2=O)cc1 | 31.1 |
| O=C(Nc1nc2ccccc2s1)c1nn(-c2ccccc2)c(=O)c2ccccc12 | 27 |
| CCCn1nc(C(=O)Nc2nc3ccccc3s2)c2ccccc2c1=O | 42.8 |
| CCn1nc(C(=O)Nc2nc(-c3ccccn3)cs2)c2ccccc2c1=O | 38.3 |
| O=C(Nc1nc(-c2ccccc2)cs1)c1nn(-c2ccccc2)c(=O)c2ccccc12 | 32.8 |
| Cc1nc(NC(=O)c2ccccc2)sc1-c1csc(Nc2ccccc2Cl)n1 | 32 |
| Cc1ccc(Cl)cc1Nc1nc(-c2sc(NC(=O)c3ccco3)nc2C)cs1 | 35.5 |
| COc1ccc(-n2nc(C(=O)NCC(=O)Nc3cc(OC)c(OC)c(OC)c3)c3ccccc3c2=O)cc1OC | 29.5 |
| O=C(Nc1nccs1)c1nn(-c2ccccc2)c(=O)c2ccccc12 | 28 |
| CCCn1nc(C(=O)Nc2nc(-c3ccncc3)cs2)c2ccccc2c1=O | 44.4 |
| CCCn1nc(C(=O)Nc2nc(-c3ccccn3)cs2)c2ccccc2c1=O | 81.9 |
| COCCCNC(=O)c1ccc(Cn2c(=O)c3ccccc3n(Cc3ccccc3C#N)c2=O)cc1 | 25.3 |
| CCn1cc(C(=O)NCc2ccco2)c(=O)c2cc(S(=O)(=O)N3CCCC3)ccc21 | 37.8 |
| Cc1cc(NC(=O)c2ccccc2C(F)(F)F)n(-c2nc3ccccc3[nH]2)n1 | 89.3 |
| Cc1cc(NC(=O)c2ccccc2C)n(-c2nc3ccccc3[nH]2)n1 | 44.4 |
| COc1ccccc1Nc1nc(-c2sc(NC(=O)c3ccco3)nc2C)cs1 | 51 |
| COc1ccc(-n2nc(C(=O)NCC(=O)Nc3ccc(OC)c(OC)c3)c3ccccc3c2=O)cc1 | 69.4 |
| Cc1cc(NC(=O)c2cccc(C)c2C)n(-c2nc3ccccc3[nH]2)n1 | 13.7 |
